# From PubChem BioAssay
# Only some compounds are listed: those with a hit (about 1.7% of all), similar ones and a draw of the others.
# GLP1R cytotox: cytotoxicity counter-screen for GLP-1 receptor inverse agonists. Potency, µM (highest dose often 38.3 µM), actives largely listed as inhibitors. HEK293 cAMP-luciferase reporter cells, luminescence, 24 h. AID 624418. actives 0.13% (n = 410,000);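 also: loss of luciferase light is scored as toxicity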
#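 Here, cytotoxicity is scored as loss of luminescence. The MLSMR collection was tested on cells seeded in medium containing 10% Nu serum, with a 24 hr compound exposure preceded by 12 hours of culture.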
# GLP-1R inv ag: inverse agonists of human GLP-1 receptor; HEK293 GLP-1R CRE-luciferase, luminescence, 24 h; GLP-1R form is constitutively active; actives 1.6% (n = 410,000); Potency, µM (doses to about 38.3 µM), usual class: inhibitors; P43220; also: nearly all actives have a fitted effect of over 55% in size
#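 HEK293 cells stably co-expressing constitutively active GLP-1R and a cAMP-responsive luciferase reporter were seeded in DMEM with 10% Nu serum, given compounds after 12 h, and incubated 24 h at 37 deg C. Luminescence was then read.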
# PTHR1 agonist: activates the human parathyroid hormone receptor PTHR1; Potency, µM (titrated, usually from 115 µM), most hits filed as activators; Q03431; actives 0.075% (n = 410,000); AID 743266; HEK293 GP2 PTHR1 cells, GloSensor cAMP luminescence, 1 h; also: nearly all actives have a fitted effect of over 55% in size
# Target sequence (Q03431 whole entry, looked up): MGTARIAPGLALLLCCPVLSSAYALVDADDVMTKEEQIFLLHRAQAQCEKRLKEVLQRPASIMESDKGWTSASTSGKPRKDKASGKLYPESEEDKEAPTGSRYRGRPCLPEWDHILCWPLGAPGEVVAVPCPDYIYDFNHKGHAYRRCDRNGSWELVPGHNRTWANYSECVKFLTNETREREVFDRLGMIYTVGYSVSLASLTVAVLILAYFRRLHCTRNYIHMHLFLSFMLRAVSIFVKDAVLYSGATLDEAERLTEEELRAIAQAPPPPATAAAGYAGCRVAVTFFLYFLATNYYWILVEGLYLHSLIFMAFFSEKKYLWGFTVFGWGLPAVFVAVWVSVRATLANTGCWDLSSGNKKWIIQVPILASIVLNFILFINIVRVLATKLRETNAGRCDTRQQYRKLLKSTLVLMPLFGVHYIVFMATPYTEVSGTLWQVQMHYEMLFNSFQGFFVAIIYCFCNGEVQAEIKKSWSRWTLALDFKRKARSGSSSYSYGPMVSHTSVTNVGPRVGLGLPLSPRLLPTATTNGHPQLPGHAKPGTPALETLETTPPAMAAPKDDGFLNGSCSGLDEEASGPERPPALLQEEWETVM
#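 HEK-293-derived GP2 cells expressing PTHR1 and a GloSensor cAMP reporter, 3,000/well, plated overnight, given luciferin plus IBMX (each 0.5 mM as added) for 1 h at 37 °C, then compound for 1 h at 37 °C. Luminescence was read after 15 min at room temperature.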
# RGS4 inh: inhibitors of human regulator of G protein signaling 4. P49798. Transcreener GDP fluorescence polarization, RGS4-accelerated GTP hydrolysis. Potency, µM (highest dose often 114 µM), actives largely listed as inhibitors. actives 0.039% (n = 390,000); also: nearly all actives have a fitted effect of over 75% in size
#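 MLSMR compounds (23 nl, pin-transferred) preincubated 10 min at room temperature with a 500nM (2x) first reagent, then RGS4 at 900nM (2x) plus Transcreener GDP mix added; fluorescence polarization (620/688 nm) read before and after 90 min at 30 °C.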
# GLP-1R agonist: activates the human GLP-1 receptor; HEK293 GLP-1R CRE-luciferase, luminescence, 4-6 h; cells express a hypersensitive GLP-1R form; Potency, µM (top dose mostly 45.6 µM), usual class: activators; P43220; actives 0.007% (n = 380,000)
# A number is an active result; i = inactive; ? = inconclusive; nt = not tested or not shown. Calls follow the shape of the dose curve; as a rule, active = well fitted curve in the direction sought with a large enough effect; inconclusive = small, poorly fitted or top-dose-only effect, or another doubt; inactive = no such curve, though single readings can be large; an effect the other way counts as inactive or inconclusive.
SMILES,GLP1R cytotox,GLP-1R inv ag,PTHR1 agonist,RGS4 inh,GLP-1R agonist
COc1cccc(NS(=O)(=O)c2ccc3c(c2)NC(=O)C(C)S3)c1 (stereo not given),i,i,i,i,i
CCOC(=O)c1cnc2c(Cl)c(Cl)ccc2c1N1CCN(C)CC1,?,?,i,i,i
COc1ccc(-c2n(CC(=O)OC3CC(C)CCC3C(C)C)c3ccccc3[n+]2C)cc1 (stereo not given),?,7.08µM,i,i,i
CSCCC(NC(=O)c1ccccc1Cl)C(=O)NNC(=O)c1ccncc1 (stereo not given),i,i,i,i,i
CCc1cccc(-n2nnc(-c3nc(-c4ccccc4Cl)no3)c2N)c1,i,i,i,i,nt
COc1ccc(OC)c(N(CCN2C(=O)c3ccccc3C2=O)C(=O)CCl)c1,i,?,i,nt,i
CCOC(=O)c1c(NC(=O)C2CC(Cl)=CCC2C(=O)O)sc2c1CCCCC2 (stereo not given),i,?,i,i,i
C[C@H](CO)N1C[C@H](C)[C@@H](CN(C)C(=O)NC2CCCCC2)Oc2ncc(Br)cc2C1=O,i,i,i,nt,i
N#CCc1ccc(OCCCN2CCC(C(O)(c3ccccc3)c3ccccc3)CC2)cc1,?,?,i,nt,i
Cc1cccc(N2CCN(C3C(=O)Nc4ccccc4-n4nnnc43)CC2)c1C (stereo not given),i,?,i,nt,nt
Cn1c(C(=O)N2CCN(c3nc4ccccc4s3)CC2)cc2sccc21,i,i,i,i,i
C=C(C)CNC(=S)N/N=C1\CCCCc2ccccc21,4µM,?,i,i,i
O=C(Nc1ccc(F)cc1)C(Cc1ccccc1)n1cccc1 (stereo not given),i,13µM,i,i,i
COc1ccc(S(=O)(=O)N2CCC[C@H]2C(=O)N2CCC[C@H]2C(=O)NCc2ccccn2)cc1C,i,i,i,nt,?
CN1CCN(c2ccc3c(c2)C2CC3CCN2C(=O)OCc2ccccc2)CC1 (stereo not given),i,10µM,i,i,i
CCn1cc(C(=O)NCCCOC)c(=O)c2cc(S(=O)(=O)N3CCc4ccccc4C3)ccc21,i,i,i,i,i
CCC(C)c1ccc(OCc2ccc(C(=O)O)o2)cc1 (stereo not given),i,2µM,i,i,i
CCN(C(=O)COC(=O)C1=COCCO1)c1c(N)n(Cc2ccccc2)c(=O)[nH]c1=O,i,i,i,i,i
CCOc1ccc(CCN2C(=S)N([C@@H](CC(C)C)CN3CCCC3CN3C(=S)NC[C@@H]3Cc3ccc(O)cc3)C[C@@H]2Cc2ccccc2)cc1 (stereo not given in full),i,11µM,i,i,i
CCCCC[C@@H](C)N1C[C@@H](COCc2ccccc2)Oc2cc(N3CCC[C@H]3CO)ccc2S1(=O)=O,i,?,i,nt,i
CSc1nc(Cl)c(Cc2ccc(OC(C)C)cc2)c(N2CCOCC2)n1,i,12.6µM,i,i,i
CN(c1ccccc1)S(=O)(=O)c1ccc(NC(=O)c2ccccc2)cc1,i,10µM,i,i,i
O=c1c2sc(-c3ccccc3)cc2nc2n1CCC2,i,5µM,i,i,i
CCOC(=O)CCc1ccc(NC(=O)/C=C/c2ccc([N+](=O)[O-])o2)cc1,11µM,?,i,i,i
COc1ccccc1C(=O)N(Cc1ccccc1)c1ccc(C)cc1,i,?,i,i,i
SMILES,GLP1R cytotox,GLP-1R inv ag,PTHR1 agonist,RGS4 inh,GLP-1R agonist
Clc1ccc(-n2nnnc2-c2cnc(-c3ccncc3)nc2-c2cccs2)cc1,i,?,i,i,i
CS(=O)(=O)Nc1ccc([N+](=O)[O-])cc1Oc1ccccc1,i,i,i,i,?
c1ccc(OCCOCCN2CCN(C(c3ccccc3)c3ccccc3)CC2)cc1,?,7.1µM,i,i,i
Cc1cccc(CN2CCc3c([nH]c4ccccc34)C2CC(C)C)n1 (stereo not given),i,11µM,i,i,i
c1ccc(Nc2c(-c3c[nH]c4ccccc34)nc3ccccn23)cc1,i,?,i,i,nt
S=C(NCc1ccccc1)C(=S)NCc1ccccc1,i,10µM,i,i,i
CCOC(=O)c1cnc2c(C)c(Cl)ccc2c1N1CCN(CC)CC1,i,7.94µM,i,i,i
Cc1nc2ccccc2c2oc(C(=O)Nc3ccc4c(c3)OCCO4)cc12,i,i,i,i,i
CCCCCCCCCCCCCCCCn1cc[n+](CC(C)=O)c1,?,4.5µM,i,i,i
CCOc1ccccc1NC(=O)c1ccccc1NC(=O)c1ccco1,i,i,i,i,i
COc1ccc(-c2cc(C(=O)Nc3c(C)nn(Cc4ccccc4C)c3C)no2)cc1,i,i,i,i,nt
NC(=S)NN=C1c2cc(OCCN3CCOCC3)ccc2-c2ccc(OCCN3CCOCC3)cc21,1.4µM,7.9µM,i,i,i
CCCCCCn1cc(CN2CC(N3CCN(Cc4cccc(C)c4)CC3)CS2(=O)=O)nn1 (stereo not given),i,i,i,nt,i
CC[C@H]1OC(=O)C[C@@H](O)[C@H](C)[C@@H](O[C@@H]2O[C@H](C)C[C@H](N(C)C)[C@@H]2O)[C@@H](CC=O)C[C@@H](C)C(=O)/C=C\[C@]2(C)O[C@H]2[C@@H]1C,nt,nt,nt,nt,i
COc1ccc(OC(C)C(=O)NCCC2=CCCCC2)cc1 (stereo not given),i,11.2µM,i,i,i
Cc1cc(C)c2sc(N(CCN(C)C)C(=O)c3c(F)cccc3F)nc2c1,i,7.1µM,i,i,i
CC1CCN(C(c2ccccc2)c2sc3nc(-c4ccco4)nn3c2O)CC1 (stereo not given),i,i,i,i,nt
CCOC(=O)C1(CCCc2ccccc2)CCN(C(=O)Cc2nonc2C)CC1,i,11µM,i,i,i
CN1/C(=C\C(=S)Nc2ccccc2)C(C)(C)c2ccccc21,?,11µM,i,i,i
O=C(CN1CCN(CC(=O)Nc2ccc3c(c2)OC2(CCCCC2)O3)CC1)Nc1cccc(F)c1,?,10µM,i,i,i
Cc1onc(-c2ccc3c(c2)OCO3)c1-c1ccc2[nH]ccc2c1,?,8.9µM,i,i,i
CCOC(=O)c1cn2nc(N3CCCC3)ccc2n1,i,5.62µM,i,i,i
CCOc1ccccc1CNC(=O)c1cnc2sc(N3CCCCCC3)nn2c1=O,i,?,i,i,nt
Cc1csc(NC(=O)CSc2nnc3c4ccccc4nc(C(C)(C)C)n23)n1,2.5µM,?,i,i,i
COc1ccccc1N1CCN(S(=O)(=O)c2cc(C)sc2C)CC1,i,10µM,i,i,i
CCCn1nnc(NC(=O)COc2cc(C)ccc2C(C)C)n1,i,i,i,i,i
